# PubChem BioAssay AID1347433 (National Center for Advancing Translational Sciences (NCATS), 2020)
# Results filed as inconclusive are left out. The source made the active and inactive calls. The call rests on the fitted dose curve; in most records, active means well fitted curve in the direction sought with a large enough effect; inconclusive means small, poorly fitted or top-dose-only effect, or another doubt; inactive means no such curve, though single readings can be large or run the other way.
# Target: Single-stranded DNA cytosine deaminase (Homo sapiens) (UniProt Q9GZX7)
# Sequence (Q9GZX7 whole entry, looked up): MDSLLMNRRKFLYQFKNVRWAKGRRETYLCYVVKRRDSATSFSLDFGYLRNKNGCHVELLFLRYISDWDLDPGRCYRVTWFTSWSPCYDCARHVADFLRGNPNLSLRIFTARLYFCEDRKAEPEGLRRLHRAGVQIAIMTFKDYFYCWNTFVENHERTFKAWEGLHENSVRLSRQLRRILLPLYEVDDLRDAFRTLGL
# Experiment: Confirmatory (Round 2) qHTS assay for inhibitors of Activation Induced Cytidine Deaminase (AID): AID signals
# Conditions: AID deamination FRET-based fluorescence assay with UDG, 4 h; series mostly up to 78.4 µM; activity, negative = inhibition: at the top concentration
# Excerpt: Assay Provider (PI) Patricia Gearhart Ph.D. National Institute on Aging National Institute of Health (NIH), Bethesda, MD Assay Provider (PI) Rahul Kohli Ph.D. Perelman School of Medicine University of Pennsylvania, Philadelphia, PA Activation-Induced Deaminase (AID) is a cytosine deaminase which converts cytosine into uracil within stretches of ssDNA. The presence of uracil in DNA initiates a cascade of mutagenic DNA repair to introduce point mutations and DNA double strand breaks. Specific targeting of AID to the immunoglobulin heavy chain loci (Igh) promotes mutagenesis in the antibody variable region for somatic hypermutation (SHM) or switch regions leading to class switch recombination (CSR). However, AID also plays a role in accumulating unnecessary mutations across the genome. Mis-targeting of AID results in the initiation of tumor development and leads to greater drug resistance among cancer cells when continually expressed. To identify an AID inhibitor, a small molecule library will be screened in collaboration with NCATS core facility at NIH. To confirm biological function, inhibitors will be examined in an in vitro murine B-cell activation assay and subsequent secondary validation screens. Top molecules will be further screened to identify inhibitory efficacy against a wild type primary splenocytes assay. Using these approaches, we hope to identify a small molecule with great efficacy and low toxicity for use as a molecular probe to further characterize AID's intricacies, or even as a therapeutic. A FRET based analysis of cytosine deamination, was developed to identify potential inhibitors of AID catalytic activity. This screen has two signal output, Read 1 evaluates the AID inhibition response. The second readout (Read 2) evaluates UDG response and is uses as a counterscreen to exclude false positive inhibitors. Inhibition in AID and inactivity in the UDG signal is the desired outcome for this assay.
# PROTOCOL TABLE SEQUENCE No. (e.g., 1, 2, 3, etc.); PARAMETER (e.g., Cells, Incubation, Reagent, etc.); VALUE; DESCRIPTION 1a; Reagent; 3 uL; [4/3x] 1 uM AID/2.67 U/mL UDG 1b; Reagent; 3 uL; 2 U/mL UDG 1c; Reagent; 3 uL; 1 uM AID 2a; Compound; 46 nL; Follow-up plates (0.64 uM - 10 mM) 2b; Control; 46 nL; ATA ([…] - 10 mM) 3; Time; 10 min; incubation at room temperature 4; Reagents; 1 uL; [4x] 250 nM DJC20 / 250 nM DJC23 [Substrate] 5; Time; 4 hr; incubation at room temperature 6; Reagent; 4 uL; [2x] 250 mM NaOH 7; Time; 15 sec; centrifuge at 1000 rpm 8; Time; 30 min; incubation at room temperature 9a; Detection; fluorescence (Read 1: AID); EnVision (PerkinElmer) plate reader, 540 excitation and 590 emission filters 9b; Detection; fluorescence (Read 2: UDG); EnVision (PerkinElmer) plate reader, 560 excitation and 665 emission filters NOTES (numbers refer to sequence above) 1a; Reagents were dispensed in a medium-binding black solid-bottom Greiner plates (789176F) using a BioRptr liquid dispenser. Dispense 3 uL of [4/3x] 1 uM AID (provided by Kohli lab) and [4/3x] 2 U/mL UDG (NEB M0280L) into columns 1, 2, 5 to 48. 1b; Dispense 3 uL of [4/3x] 2 U/mL UDG into column 3. 1c; Dispense 3 uL of [4/3x] 1 uM AID into column 4. 2a; Compound (7-points [uM]: 0.64; 3.2; 16; 80; 400; 2,000; 10,000; […]) double pin-transferred (Dip Factor = 2) using the Kalypsys (Wako USA) pintool equipped with a 1536 pinhead for a final concentration range of 7.32 nM - 114 uM. 2b; 10 mM Aurintricarboxylic Acid (Sigma A1895) (ATA, 8-point, n = 2, 1:2.5 dilution in column 2) double pin-transferred (Dip Factor = 2) using the Kalypsys (Wako USA) pintool equipped with a 1536 pinhead for a [final] range of 186 nM - 114 uM. 3; Room temperature incubation. 4; Dispense 1 uL of substrate mixture from the Kohli lab [4x] […] DJC20 and [4x] 250 nM DJC23 into columns 1 to 48 . 5; Room temperature incubation. 6; Dispense 4 uL of substrate mixture [2x] 250 mM NaOH into columns 1 to 48. 7; Centrifugation step to remove bubbles. […]
SMILES,"activity, negative = inhibition",Potency
Cn1ccnc1CCSc1nc(-c2ccccc2)nc2cc(=O)[nH]n12,-3.59% (inactive),
O=c1cc2nc(-c3ccccc3)nc(SCCCn3ccnc3)n2[nH]1,-1.78% (inactive),
O=c1cc2nc(-c3ccccc3)nc(SCCCc3ccncc3)n2[nH]1,-7.64% (inactive),
O=C(O)C1=CC(=C(c2ccc(O)c(C(=O)O)c2)c2ccc(O)c(C(=O)O)c2)C=CC1=O,,2240 nM (active)
Cc1noc(C)c1CCSc1nc(-c2ccccc2)nc2cc(=O)[nH]n12,-15.9% (inactive),
CN1CCN(CCCSc2nc(-c3ccccc3)nc3cc(=O)[nH]n23)CC1,-1.4% (inactive),
O=c1cc2nc(-c3ccccc3)nc(SCCN3CCC(F)(F)CC3)n2[nH]1,-9.2% (inactive),
